According to the supplement of paper PMC10849652:
Targets with a hit are over-represented here; the source holds about 8,800 in all. About 0.5% of all pairs of compound and target were hits.

Legend:
Assay in all cases: log2 fold change, soluble protein after heating vs DMSO (PISA); higher = thermal stabilisation; K562 lysate, 10 uM; active = over 0.2 and 3.5 SD of the protein, either way, in both replicates (recomputed)
[1] = compound: NCC(=O)Nc1ccc(-n2nc(C(F)(F)F)cc2-c2ccc3c(ccc4ccccc43)c2)cc1
Outline: (§1)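 To prepare the extract, K562 pellets were dounce-homogenised in PBS pH 7.4 with 1 mM MgCl2, giving crude material at 1 mg/mL protein. This was treated with 10 μM compound for 30 min, then heated in aliquots for 3 min over 48°C-58°C before pooling and addition of NP-40 to 0.5% at 4°C. Centrifugation at 21,000xg for 90 min left soluble protein in the supernatant, which TMTpro 16plex LC-MS/MS quantified with equalised channel sums. Results are log-two fold changes in thermal stability compared with solvent controls, from duplicates.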

[2] = compound: O=C(CCCCCCC(=O)Nc1ccccc1)NO [vorinostat]
Outline: as §1

[3] = compound: O=C(O)c1ccc2c(c1)nc(Nc1cccc(Cl)c1)c1ccncc12 [silmitasertib]
Outline: as §1

[4] = compound: O=C1NC(=O)C(c2cnc3ccccn23)=C1c1cn2c3c(cc(F)cc13)CN(C(=O)N1CCCCC1)CC2
Outline: as §1

[5] = compound: c1cn2cc(-c3ccc4cn[nH]c4c3)nc(Nc3ccc(N4CCOCC4)cc3)c2n1 [entospletinib]
Outline: as §1

Measured: log2 fold change

DLD (UniProt P09622)
inactive: [1] -0.003 | [3] 0.004 | [4] 0.008 | [5] 0.01
active: [2] -1.96

CORO1A (UniProt P31146)
inactive: [1] 0.094 | [3] -0.003 | [4] 0.025 | [5] 0.116
active: [2] -0.412

CSPP1 (UniProt Q1MSJ5)
inactive: [1] 0.122 | [2] 0.085 | [3] -0.027 | [4] 0.043 | [5] 0.003

DDX39A (UniProt O00148)
Sequence of UniProt O00148 (O00148 whole entry, looked up): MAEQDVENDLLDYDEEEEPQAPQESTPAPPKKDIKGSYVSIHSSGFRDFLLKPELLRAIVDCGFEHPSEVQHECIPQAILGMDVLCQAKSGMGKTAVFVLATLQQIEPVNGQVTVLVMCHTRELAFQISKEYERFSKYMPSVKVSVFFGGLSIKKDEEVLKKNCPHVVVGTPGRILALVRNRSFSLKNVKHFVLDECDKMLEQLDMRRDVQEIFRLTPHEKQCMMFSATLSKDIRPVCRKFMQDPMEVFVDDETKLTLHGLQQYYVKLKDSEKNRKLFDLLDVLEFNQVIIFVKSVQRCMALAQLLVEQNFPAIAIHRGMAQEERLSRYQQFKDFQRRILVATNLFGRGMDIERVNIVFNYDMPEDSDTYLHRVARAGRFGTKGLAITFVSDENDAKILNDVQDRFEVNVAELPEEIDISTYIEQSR
active: [2] -0.383
inactive: [1] 0.017 | [3] 0.017 | [4] 0.036 | [5] -0.033

CNIH4 (UniProt Q9P003)
inactive: [1] 0.09 | [2] 0.08 | [3] 0.055 | [4] 0.114 | [5] 0.038

CNDP2 (UniProt Q96KP4)
inactive: [1] 0.023 | [2] 0.133 | [3] -0.025 | [4] -0.008 | [5] 0.01

CHEK1 (UniProt O14757)
inactive: [1] 0.008 | [2] 0.086 | [3] 0.168 | [4] -0.014 | [5] 0.009

DHCR7 (UniProt Q9UBM7)
inactive: [1] -0.098 | [2] -0.022 | [3] 0.03 | [4] -0.004 | [5] 0.078

COTL1 (UniProt Q14019)
inactive: [1] -0.03 | [2] 0.147 | [3] 0 | [4] -0.021 | [5] 0.023

DNAH5 (UniProt Q8TE73)
Sequence of UniProt Q8TE73 (Q8TE73 whole entry, looked up): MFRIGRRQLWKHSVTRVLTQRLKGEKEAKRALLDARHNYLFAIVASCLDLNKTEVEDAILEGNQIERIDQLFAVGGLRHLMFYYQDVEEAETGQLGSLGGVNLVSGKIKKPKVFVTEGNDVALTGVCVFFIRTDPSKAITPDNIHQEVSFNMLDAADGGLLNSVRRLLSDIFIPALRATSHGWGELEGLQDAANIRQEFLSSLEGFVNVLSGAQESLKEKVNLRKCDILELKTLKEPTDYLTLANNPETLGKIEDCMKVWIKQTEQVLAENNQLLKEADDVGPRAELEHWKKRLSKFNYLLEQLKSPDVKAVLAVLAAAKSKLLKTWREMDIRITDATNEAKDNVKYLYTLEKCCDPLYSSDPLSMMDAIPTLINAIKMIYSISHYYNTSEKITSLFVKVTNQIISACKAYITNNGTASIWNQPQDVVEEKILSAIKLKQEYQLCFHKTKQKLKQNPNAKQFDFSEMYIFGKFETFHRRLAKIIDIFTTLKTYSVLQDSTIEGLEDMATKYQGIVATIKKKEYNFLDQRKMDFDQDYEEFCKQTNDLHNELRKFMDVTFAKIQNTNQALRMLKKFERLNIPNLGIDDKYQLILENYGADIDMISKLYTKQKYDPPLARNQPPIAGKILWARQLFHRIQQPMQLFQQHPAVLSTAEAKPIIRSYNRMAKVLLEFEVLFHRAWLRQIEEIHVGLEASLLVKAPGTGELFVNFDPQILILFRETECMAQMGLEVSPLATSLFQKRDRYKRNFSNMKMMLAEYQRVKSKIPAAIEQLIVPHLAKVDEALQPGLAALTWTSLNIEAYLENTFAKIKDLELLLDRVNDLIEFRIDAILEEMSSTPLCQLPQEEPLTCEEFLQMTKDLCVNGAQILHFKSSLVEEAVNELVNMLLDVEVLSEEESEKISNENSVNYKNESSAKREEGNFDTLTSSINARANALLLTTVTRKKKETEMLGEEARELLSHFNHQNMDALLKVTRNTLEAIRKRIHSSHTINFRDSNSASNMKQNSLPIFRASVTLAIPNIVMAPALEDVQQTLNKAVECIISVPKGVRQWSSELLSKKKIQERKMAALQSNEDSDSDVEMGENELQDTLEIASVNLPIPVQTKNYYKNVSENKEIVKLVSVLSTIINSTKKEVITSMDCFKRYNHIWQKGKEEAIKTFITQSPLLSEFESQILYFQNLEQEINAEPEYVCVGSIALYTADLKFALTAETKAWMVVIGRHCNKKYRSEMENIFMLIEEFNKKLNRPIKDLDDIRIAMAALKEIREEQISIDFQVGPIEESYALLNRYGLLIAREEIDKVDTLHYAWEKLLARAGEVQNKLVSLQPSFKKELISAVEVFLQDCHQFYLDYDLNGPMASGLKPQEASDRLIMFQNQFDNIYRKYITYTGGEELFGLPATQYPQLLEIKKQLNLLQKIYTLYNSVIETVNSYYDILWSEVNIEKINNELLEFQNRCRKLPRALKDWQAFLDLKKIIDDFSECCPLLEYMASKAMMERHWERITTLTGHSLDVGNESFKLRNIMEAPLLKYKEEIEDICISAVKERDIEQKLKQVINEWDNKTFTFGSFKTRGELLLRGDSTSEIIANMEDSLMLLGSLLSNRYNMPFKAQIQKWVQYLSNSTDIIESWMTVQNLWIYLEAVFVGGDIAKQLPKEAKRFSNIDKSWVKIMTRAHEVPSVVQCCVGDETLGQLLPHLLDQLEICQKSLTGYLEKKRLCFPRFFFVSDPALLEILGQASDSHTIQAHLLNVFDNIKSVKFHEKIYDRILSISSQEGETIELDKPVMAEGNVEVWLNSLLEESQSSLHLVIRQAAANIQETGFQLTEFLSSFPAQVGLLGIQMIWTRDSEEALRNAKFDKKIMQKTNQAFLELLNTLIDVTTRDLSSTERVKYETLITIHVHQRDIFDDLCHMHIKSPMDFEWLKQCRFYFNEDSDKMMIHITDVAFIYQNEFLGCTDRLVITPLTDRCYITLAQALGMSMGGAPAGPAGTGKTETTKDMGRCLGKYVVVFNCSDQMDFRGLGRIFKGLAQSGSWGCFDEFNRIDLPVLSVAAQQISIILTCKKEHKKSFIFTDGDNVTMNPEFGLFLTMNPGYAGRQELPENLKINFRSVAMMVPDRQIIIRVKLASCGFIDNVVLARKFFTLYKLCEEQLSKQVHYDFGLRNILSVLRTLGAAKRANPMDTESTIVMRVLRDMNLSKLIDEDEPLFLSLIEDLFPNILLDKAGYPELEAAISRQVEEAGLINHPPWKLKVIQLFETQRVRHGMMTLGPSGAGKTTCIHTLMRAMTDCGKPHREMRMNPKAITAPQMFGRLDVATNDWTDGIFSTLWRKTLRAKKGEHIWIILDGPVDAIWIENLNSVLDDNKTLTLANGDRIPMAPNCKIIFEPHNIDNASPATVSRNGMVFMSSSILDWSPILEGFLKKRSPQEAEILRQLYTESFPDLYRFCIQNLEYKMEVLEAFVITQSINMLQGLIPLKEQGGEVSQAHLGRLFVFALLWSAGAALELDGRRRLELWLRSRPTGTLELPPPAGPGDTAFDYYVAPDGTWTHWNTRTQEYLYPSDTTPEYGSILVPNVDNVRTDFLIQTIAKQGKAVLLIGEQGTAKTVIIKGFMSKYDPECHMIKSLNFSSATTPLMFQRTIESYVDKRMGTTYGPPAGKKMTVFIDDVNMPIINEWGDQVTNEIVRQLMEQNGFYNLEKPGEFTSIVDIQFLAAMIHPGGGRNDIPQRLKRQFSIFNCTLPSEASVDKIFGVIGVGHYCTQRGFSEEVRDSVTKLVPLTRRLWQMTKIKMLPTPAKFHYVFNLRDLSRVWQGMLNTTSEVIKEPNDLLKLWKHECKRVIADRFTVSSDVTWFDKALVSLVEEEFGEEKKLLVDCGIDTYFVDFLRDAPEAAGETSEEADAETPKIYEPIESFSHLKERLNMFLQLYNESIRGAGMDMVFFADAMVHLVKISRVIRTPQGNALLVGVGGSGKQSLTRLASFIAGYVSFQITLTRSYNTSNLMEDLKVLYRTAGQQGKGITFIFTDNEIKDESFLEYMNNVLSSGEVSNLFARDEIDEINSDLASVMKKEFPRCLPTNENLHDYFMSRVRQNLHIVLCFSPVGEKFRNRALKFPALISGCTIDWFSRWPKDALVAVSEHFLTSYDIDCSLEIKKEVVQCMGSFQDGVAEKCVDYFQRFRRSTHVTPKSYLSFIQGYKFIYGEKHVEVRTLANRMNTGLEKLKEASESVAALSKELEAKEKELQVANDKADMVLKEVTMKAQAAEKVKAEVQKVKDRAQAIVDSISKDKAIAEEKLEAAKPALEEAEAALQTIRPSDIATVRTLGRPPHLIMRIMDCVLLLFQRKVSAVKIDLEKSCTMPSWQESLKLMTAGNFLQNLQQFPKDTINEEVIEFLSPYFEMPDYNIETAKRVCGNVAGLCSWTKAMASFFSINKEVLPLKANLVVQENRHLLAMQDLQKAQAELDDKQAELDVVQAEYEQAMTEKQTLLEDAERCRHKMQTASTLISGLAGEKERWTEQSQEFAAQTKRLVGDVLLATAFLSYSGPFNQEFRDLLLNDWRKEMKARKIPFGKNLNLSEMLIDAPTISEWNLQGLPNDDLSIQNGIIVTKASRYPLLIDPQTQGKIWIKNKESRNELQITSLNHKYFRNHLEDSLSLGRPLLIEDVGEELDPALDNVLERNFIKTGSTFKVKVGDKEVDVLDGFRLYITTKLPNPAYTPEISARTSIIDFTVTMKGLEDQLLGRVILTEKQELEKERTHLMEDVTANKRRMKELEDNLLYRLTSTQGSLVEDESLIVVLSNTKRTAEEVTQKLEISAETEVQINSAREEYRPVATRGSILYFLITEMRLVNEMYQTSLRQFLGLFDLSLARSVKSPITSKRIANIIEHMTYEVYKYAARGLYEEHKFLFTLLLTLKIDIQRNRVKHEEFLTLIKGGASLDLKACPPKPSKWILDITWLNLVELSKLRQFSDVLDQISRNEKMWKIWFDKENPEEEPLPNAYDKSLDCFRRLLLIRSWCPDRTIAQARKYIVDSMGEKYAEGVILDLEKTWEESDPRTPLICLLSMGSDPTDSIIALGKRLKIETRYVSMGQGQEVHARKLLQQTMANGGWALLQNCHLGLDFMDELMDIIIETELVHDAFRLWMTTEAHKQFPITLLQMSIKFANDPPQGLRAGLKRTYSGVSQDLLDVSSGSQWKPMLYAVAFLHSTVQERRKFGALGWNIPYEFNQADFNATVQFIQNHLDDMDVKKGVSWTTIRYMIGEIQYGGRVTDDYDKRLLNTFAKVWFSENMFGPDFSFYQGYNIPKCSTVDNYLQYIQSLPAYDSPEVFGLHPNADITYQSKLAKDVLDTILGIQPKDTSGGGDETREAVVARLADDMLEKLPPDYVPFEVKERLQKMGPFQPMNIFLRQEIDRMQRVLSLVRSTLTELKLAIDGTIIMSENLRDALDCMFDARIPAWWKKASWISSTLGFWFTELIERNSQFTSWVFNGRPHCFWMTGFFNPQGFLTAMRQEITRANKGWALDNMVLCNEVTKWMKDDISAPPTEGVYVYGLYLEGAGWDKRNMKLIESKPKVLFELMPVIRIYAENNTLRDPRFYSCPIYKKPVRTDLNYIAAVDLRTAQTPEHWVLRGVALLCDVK
inactive: [1] 0.008 | [2] 0.113 | [3] -0.179

COQ8A (UniProt Q8NI60)
inactive: [1] -0.043 | [2] -0.042 | [3] -0.161 | [4] 0.016 | [5] 0.053

CLASP1 isoform 4 (UniProt Q7Z460)
inactive: [1] -0.214 | [2] 0.167 | [3] 0.06

DOCK8 (UniProt Q8NF50)
inactive: [1] -0.015 | [3] 0.06 | [4] 0.022 | [5] -0.052
active: [2] -0.489

DCP1A (UniProt Q9NPI6)
active: [2] -0.234
inactive: [1] -0.03 | [3] 0.022 | [4] 0.011 | [5] 0.027

CLIP1 isoform 1 (UniProt P30622)
inactive: [1] -0.008 | [2] 0.092 | [3] -0.01 | [4] -0.01 | [5] -0.009

DPY19L3 (UniProt Q6ZPD9)
inactive: [1] -0.085 | [2] 0.219 | [3] 0.108 | [4] 0.035 | [5] -0.024

DNAJC3 (UniProt Q13217)
inactive: [1] -0.029 | [2] 0.064 | [3] 0.017 | [4] 0.033 | [5] 0

CHUK (UniProt O15111)
active: [2] -0.492
inactive: [1] -0.016 | [3] 0.103 | [4] 0.054 | [5] 0.012

CUX1 isoform 2 (UniProt Q13948)
inactive: [1] -0.102 | [2] 0.101 | [3] 0.086 | [4] 0.676 | [5] -0.077

CLIC2 (UniProt O15247)
inactive: [1] 0.022 | [3] -0.018 | [4] 0.029 | [5] 0.005
active: [2] -0.369

CNOT6L (UniProt Q96LI5)
inactive: [1] 0.019 | [2] -0.032 | [3] 0.004 | [4] 0.017 | [5] 0

DFFB (UniProt O76075)
inactive: [1] -0.003 | [3] -0.025 | [4] 0.013 | [5] -0.011
active: [2] 0.258

DAZAP1 (UniProt Q96EP5)
inactive: [1] 0.032 | [2] -0.031 | [3] 0.014 | [4] 0.032 | [5] -0.001

DNA2 (UniProt P51530)
active: [2] -0.448
inactive: [1] -0.059 | [3] 0.127 | [4] -0.027 | [5] -0.053

COL6A5 (UniProt A8TX70)
inactive: [1] 0.281 | [2] 0.011 | [3] -0.003 | [4] 0.022 | [5] 0.009
